The results in this text go back to PubChem BioAssay (Tox21).

The nature of assay [1]: qHTS assay to identify aromatase inhibitors - cell viability counter screen (AID 743084).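 Also: cells stimulated with testosterone during compound exposure; nearly all actives have a fitted effect of over 55% in size.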 Also: potency is read from the fitted curve at half-maximal effect. In general terms: qHTS replaces the single test concentration by a dilution series.
The target in assay [2] is Aryl hydrocarbon receptor (Homo sapiens) (UniProt P35869). Put plainly: qHTS assay to identify small molecule that activate the aryl hydrocarbon receptor (AhR) signaling pathway (AID 743085).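 Also: HG2L7.5c1 human HepG2 liver cells with stably integrated DRE-driven firefly reporter; series mostly up to about 70 µM; nearly all actives have a fitted effect of over 15% in size.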 The method, boiled down:
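Stably transfected human liver carcinoma cells (HG2L7.5c1; 20 DRE-firefly luciferase) were incubated 5 h, dosed, and kept 24 h at 37C. Agonism was scored from increased luciferase luminescence.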

A short description of assay [3]: qHTS assay to identify small molecule that activate the aryl hydrocarbon receptor (AhR) signaling pathway - cell viability counter screen (AID 743086). Also: nearly all actives have a fitted effect of over 45% in size. Also: potency is read from the fitted curve at half-maximal effect. Summed up:
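HepG2-AhR-luc (HG2L7.5c1) cells, 4000/well, treated 24 h at 37 C with compound; viability measured as CellTiter-Fluor fluorescence after 30 min in the same wells as the luciferase read.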

The target of assay [4] is Peroxisome proliferator-activated receptor gamma (Homo sapiens) (UniProt P37231). Put plainly: qHTS assay to identify small molecule agonists of the peroxisome proliferator-activated receptor gamma (PPARg) signaling pathway (AID 743094; active = well fitted activation curve with a large enough effect in the signal ratio in the repeat runs, not every such curve was filed as active; the % refers to the signal ratio). The method, boiled down:
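HEK293H PPARg-bla cells, 5 h settle at 37C/5% CO2; compound (DMSO) 17 h, 37C; B/G FRET substrate 1 h RT; fluorescence intensity read-out. qHTS format.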

A short description of assay [5]: qHTS assay to identify small molecule antagonists of the peroxisome proliferator-activated receptor gamma (PPARg) signaling pathway - cell viability counter screen (AID 743194). Also: nearly all actives have a fitted effect of over 55% in size. As to conditions: Potency: co-treated with 50 nM rosiglitazone. The method, boiled down: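 Cytotoxicity counter screen in PPARg-bla HEK293H cells, same wells as reporter assay. Compounds plus 50 nM rosiglitazone (final) for 17 h at 37 C, then viability read by CellTiter-Glo luminescence.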

The nature of assay [6]: qHTS assay for small molecule agonists of the antioxidant response element (ARE) signaling pathway (AID 743202; active = well fitted activation curve with a large enough effect in the signal ratio in the repeat runs, not every such curve was filed as active; the % refers to the signal ratio; also: potency is read from the fitted curve at half-maximal effect). Summed up: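 HepG2 ARE-bla reporter line, 2,000 cells/well; 5 h preincubation 37 C/5% CO2; compound (DMSO) 16 h 37 C; B/G FRET substrate 2 h RT; fluorescence intensity.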
Assay [7] is described as follows: qHTS assay for small molecule activators of the heat shock response signaling pathway - cell viability counter screen (AID 743209). Also: nearly all actives have a fitted effect of over 50% in size. Summed up:
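HSE-bla HeLa; 1500 cells/well; overnight 37 C, 5% CO2; compound 5 h 37 C; LiveBLAzer B/G substrate 2.5 h RT; CellTiter-Glo 30 min RT; luminescence.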

Assay [8] in a line: qHTS assay for small molecule activators of the heat shock response signaling pathway (AID 743210; active = well fitted activation curve with a large enough effect in the signal ratio in the repeat runs, with a control signal flat, not every such curve was filed as active; the % refers to the signal ratio; also: series mostly up to about 63 µM). Summed up: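 Beta-lactamase reporter read-out: FRET substrate fluorescence after 2.5 h at RT, following 5 h compound treatment at 37 C of HeLa cells carrying HSE-driven bla reporter; quantitative HTS format.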
Assay [9] is described as follows: qHTS assay to identify small molecule agonists of the peroxisome proliferator-activated receptor delta (PPARd) signaling pathway - cell viability counter screen (AID 743211). Also: nearly all actives have a fitted effect of over 55% in size. The method, boiled down: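 In the same wells used for beta-lactamase reporter measurement, cytotoxicity is scored by CellTiter-Glo. HEK293H PPARd-bla cells receive compound for 17 h at 37C following a 5 h settling period.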

Assay [10] has as its target Peroxisome proliferator-activated receptor delta (Homo sapiens) (UniProt Q03181). Put plainly: qHTS assay to identify small molecule agonists of the peroxisome proliferator-activated receptor delta (PPARd) signaling pathway (AID 743212; calls by dose curve). Summed up: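 Read-out: beta-lactamase FRET fluorescence after 2 h room-temperature incubation with LiveBLAzer B/G substrate. Cells were HEK293H carrying a UAS-bla reporter for PPARd, treated at 37 C with DMSO-dissolved compounds.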

The nature of assay [11]: qHTS assay to identify small molecule antagonists of the peroxisome proliferator-activated receptor delta (PPARd) signaling pathway - cell viability counter screen (AID 743213). Also: nearly all actives have a fitted effect of over 50% in size. The method, boiled down: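 PPARd-bla HEK293H cells were treated with compounds plus agonist L165041 (300 nM final) for 17 h at 37 C. Viability was then read in the same wells by CellTiter-Glo luminescence after 30 min at room temperature.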

For assay [12], the target named is Peroxisome proliferator-activated receptor delta (Homo sapiens) (UniProt Q03181). Put plainly: qHTS assay to identify small molecule antagonists of the peroxisome proliferator-activated receptor delta (PPARd) signaling pathway (AID 743215; active = well fitted inhibition curve with a large enough effect in the signal ratio in the repeat runs, not every such curve was filed as active; the % refers to the signal ratio;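 also: cells stimulated with agonist L165041 at 300 nM final during compound exposure; series mostly up to about 62 µM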). The method, boiled down:
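HEK293H GeneBLAzer PPARd UAS-bla reporter cells; cpd + L165041 300 nM final, 17 h 37 C; LiveBLAzer B/G FRET substrate 2 h RT; fluorescence intensity read-out. Antagonist mode.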

Assay [13] deals with Vitamin D3 receptor (Homo sapiens) (UniProt P11473). Put plainly: qHTS assay to identify small molecule agonists of the vitamin D receptor (VDR) signaling pathway (AID 743222; calls by dose curve). Summed up: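 Beta-lactamase reporter readout (LiveBLAzer B/G FRET, 2 h RT) in VDR-bla cells after 16 h compound treatment at 37C, 5% CO2; cells pre-incubated 4 h before pin transfer of DMSO solutions.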
Chain of Vitamin D3 receptor (Homo sapiens) (P11473 whole entry, looked up): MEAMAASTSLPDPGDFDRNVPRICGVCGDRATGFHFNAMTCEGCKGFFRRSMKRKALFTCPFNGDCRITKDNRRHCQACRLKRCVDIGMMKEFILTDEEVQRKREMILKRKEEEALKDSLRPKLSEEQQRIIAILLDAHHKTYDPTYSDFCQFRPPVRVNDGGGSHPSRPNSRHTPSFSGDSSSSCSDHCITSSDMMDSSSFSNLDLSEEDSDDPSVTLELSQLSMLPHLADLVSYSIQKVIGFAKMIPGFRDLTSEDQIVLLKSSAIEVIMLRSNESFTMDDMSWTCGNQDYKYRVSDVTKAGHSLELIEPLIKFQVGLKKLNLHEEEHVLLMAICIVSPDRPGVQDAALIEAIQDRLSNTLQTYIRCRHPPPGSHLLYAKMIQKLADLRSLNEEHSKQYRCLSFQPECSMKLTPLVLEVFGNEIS

For assay [14] the target is unchanged. Put plainly: qHTS assay to identify small molecule antagonists of the vitamin D receptor (VDR) signaling pathway (AID 743223; active = well fitted inhibition curve with a large enough effect in the signal ratio in the repeat runs, not every such curve was filed as active; the % refers to the signal ratio). The method, boiled down:
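Inhibition of agonist-driven VDR signalling is scored in VDR-bla cells: 3 nM final 1alpha,25-dihydroxyvitamin D3 plus compound, 16 h at 37C, then beta-lactamase detection by FRET substrate fluorescence after 2 h.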

Assay [15] is described as follows: qHTS assay for small molecule agonists of the antioxidant response element (ARE) signaling pathway - cell viability counter screen (AID 743203; calls by dose curve; also: nearly all actives have a fitted effect of over 55% in size; also: potency is read from the fitted curve at half-maximal effect). The method, boiled down: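 Luminescence read-out (CellTiter-Glo, 30 min at room temperature) measured cell viability in the same wells as the ARE beta-lactamase reporter. HepG2 ARE-bla cells were treated with compounds for 16 hrs at 37C/5% CO2.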

Assay [16] in a line: qHTS assay to identify small molecule antagonists of the farnesoid-X-receptor (FXR) signaling pathway - cell viability counter screen (AID 743221; active = well fitted cell-killing curve with a large enough effect in the repeat runs, not every such curve was filed as active; also: nearly all actives have a fitted effect of over 50% in size; also: potency is read from the fitted curve at half-maximal effect). The method, boiled down:
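Here viability was scored by luminescence after CellTiter-Glo addition to wells already read for beta-lactamase. Prior treatment: compound plus CDCA (50 uM final), 16 h, 37 C, HEK 293T FXR-bla cells.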

For assay [17], the target named is Bile acid receptor (Homo sapiens) (UniProt Q96RI1). Put plainly: qHTS assay to identify small molecule antagonists of the farnesoid-X-receptor (FXR) signaling pathway (AID 743217; active = well fitted inhibition curve with a large enough effect in the signal ratio in the repeat runs, not every such curve was filed as active; the % refers to the signal ratio). The method, boiled down: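 Read-out: beta-lactamase FRET fluorescence (LiveBLAzer B/G substrate, 2 h, room temperature) in GeneBLAzer FXR-UAS-bla HEK 293T cells. Compounds were co-dosed with 50 uM chenodeoxycholic acid (final) and incubated 16 h at 37 °C.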
Chain of Bile acid receptor (Homo sapiens) (Q96RI1 whole entry, looked up): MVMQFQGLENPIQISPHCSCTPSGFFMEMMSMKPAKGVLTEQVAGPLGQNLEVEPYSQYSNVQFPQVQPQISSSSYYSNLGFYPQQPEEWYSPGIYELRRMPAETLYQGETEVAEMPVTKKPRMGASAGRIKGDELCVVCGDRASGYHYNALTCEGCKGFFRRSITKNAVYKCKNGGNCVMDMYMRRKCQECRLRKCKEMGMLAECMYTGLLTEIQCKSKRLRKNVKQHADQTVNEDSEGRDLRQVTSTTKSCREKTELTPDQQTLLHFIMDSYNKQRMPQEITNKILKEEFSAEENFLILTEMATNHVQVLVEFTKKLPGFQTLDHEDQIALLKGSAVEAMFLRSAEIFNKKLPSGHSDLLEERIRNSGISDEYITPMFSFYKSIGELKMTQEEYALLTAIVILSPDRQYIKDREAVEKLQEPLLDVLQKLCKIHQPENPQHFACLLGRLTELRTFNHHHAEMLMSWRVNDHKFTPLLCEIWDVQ

For assay [18] the target is unchanged. Put plainly: qHTS assay to identify small molecule agonists of the farnesoid-X-receptor (FXR) signaling pathway (AID 743220; active = well fitted activation curve with a large enough effect in the signal ratio in the repeat runs, not every such curve was filed as active; the % refers to the signal ratio). Summed up:
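FXR-UAS-bla HEK 293T cells carrying a UAS-driven beta-lactamase reporter were plated for 5 h at 37C/5% CO2, then exposed to DMSO-dissolved Tox21 10K compounds for 16 h at 37C. A LiveBLAzer B/G FRET substrate was loaded for 2 h at room temperature before fluorescence reading.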

A short description of assay [19]: qHTS assay to identify small molecule agonists of the farnesoid-X-receptor (FXR) signaling pathway - cell viability counter screen (AID 743218). Also: nearly all actives have a fitted effect of over 45% in size. The method, boiled down:
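Luminescence from CellTiter-Glo, read after 30 min at RT, reports viability of GeneBLAzer FXR-UAS-bla HEK 293T cells treated 16 h with compounds in the wells used for the beta-lactamase reporter.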

Molecules are shown by their SMILES. “And” between values parts separate entries of the source, which are not always exact repeats. Equal entries are not always repeated. Inconclusive results are not listed. Some structures have more than one record in an assay (separate samples or runs), and their calls can disagree. The source made the active and inactive calls. Unless noted, calls follow the shape of the dose curve; as a rule, active = well fitted curve in the direction sought with a large enough effect in the repeat runs; inconclusive = weak or mixed curves; inactive = no such curve, though single readings can be large; an effect the other way counts as inactive or inconclusive.

Chain of Peroxisome proliferator-activated receptor delta (Homo sapiens) (Q03181 whole entry, looked up): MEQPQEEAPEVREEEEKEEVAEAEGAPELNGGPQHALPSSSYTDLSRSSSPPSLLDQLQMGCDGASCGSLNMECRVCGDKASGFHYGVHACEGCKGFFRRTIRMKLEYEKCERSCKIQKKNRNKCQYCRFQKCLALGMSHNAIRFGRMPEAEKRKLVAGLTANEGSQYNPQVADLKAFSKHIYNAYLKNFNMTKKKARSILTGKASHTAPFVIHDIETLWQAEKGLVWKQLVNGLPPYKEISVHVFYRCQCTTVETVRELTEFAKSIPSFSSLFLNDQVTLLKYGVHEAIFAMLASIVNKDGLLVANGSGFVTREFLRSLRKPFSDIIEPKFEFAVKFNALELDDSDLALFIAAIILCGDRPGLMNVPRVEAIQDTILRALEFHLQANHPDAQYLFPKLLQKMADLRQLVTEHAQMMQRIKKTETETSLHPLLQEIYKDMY
Chain of Aryl hydrocarbon receptor (Homo sapiens) (P35869 whole entry, looked up): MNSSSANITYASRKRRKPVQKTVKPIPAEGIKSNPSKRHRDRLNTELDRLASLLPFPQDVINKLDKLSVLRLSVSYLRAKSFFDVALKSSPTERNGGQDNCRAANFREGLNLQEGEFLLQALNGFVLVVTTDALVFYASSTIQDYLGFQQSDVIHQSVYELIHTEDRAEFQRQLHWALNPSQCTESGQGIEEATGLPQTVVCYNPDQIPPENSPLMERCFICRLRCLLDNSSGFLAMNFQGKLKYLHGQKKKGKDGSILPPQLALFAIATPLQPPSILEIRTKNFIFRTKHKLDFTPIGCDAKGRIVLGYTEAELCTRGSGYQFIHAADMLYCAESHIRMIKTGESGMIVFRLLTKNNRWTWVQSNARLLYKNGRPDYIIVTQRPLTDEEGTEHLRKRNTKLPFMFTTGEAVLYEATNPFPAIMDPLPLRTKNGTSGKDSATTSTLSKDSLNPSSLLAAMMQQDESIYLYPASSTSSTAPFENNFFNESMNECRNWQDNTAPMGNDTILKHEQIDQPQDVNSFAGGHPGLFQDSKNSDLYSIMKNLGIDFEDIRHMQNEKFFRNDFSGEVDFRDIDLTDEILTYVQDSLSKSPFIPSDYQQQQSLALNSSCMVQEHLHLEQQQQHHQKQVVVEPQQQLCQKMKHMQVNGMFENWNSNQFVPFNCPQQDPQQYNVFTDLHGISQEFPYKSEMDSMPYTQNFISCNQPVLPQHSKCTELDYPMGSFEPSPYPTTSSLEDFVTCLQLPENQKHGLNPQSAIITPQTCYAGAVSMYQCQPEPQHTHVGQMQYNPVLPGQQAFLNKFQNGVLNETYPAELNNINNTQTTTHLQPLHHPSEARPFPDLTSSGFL
Chain of Peroxisome proliferator-activated receptor gamma (Homo sapiens) (P37231 whole entry, looked up): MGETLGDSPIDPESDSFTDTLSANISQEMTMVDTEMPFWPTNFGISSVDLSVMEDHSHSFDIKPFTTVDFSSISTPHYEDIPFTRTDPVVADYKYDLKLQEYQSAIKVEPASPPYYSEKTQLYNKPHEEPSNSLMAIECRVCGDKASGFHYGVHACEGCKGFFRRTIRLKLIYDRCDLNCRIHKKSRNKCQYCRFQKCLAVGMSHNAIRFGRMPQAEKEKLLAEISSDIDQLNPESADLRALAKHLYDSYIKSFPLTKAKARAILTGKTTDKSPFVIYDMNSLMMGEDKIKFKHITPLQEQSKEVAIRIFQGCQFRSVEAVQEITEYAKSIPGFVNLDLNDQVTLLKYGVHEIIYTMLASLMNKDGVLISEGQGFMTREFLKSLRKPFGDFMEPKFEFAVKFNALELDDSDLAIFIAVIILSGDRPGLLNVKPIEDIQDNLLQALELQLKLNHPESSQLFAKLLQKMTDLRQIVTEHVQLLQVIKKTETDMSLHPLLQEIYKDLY

With `CNC(C)Cc1ccccc1OC` (stereo not given), the Potency result in assay [1], in [2], in assay [3], in assay [4], in assay [5] and in assay [6] was “inactive” in each case. The Potency result in [7], in assay [9], in [11] and in [12] was “inactive” each time. The result in assay [8], in assay [10], in assay [13] and in assay [14] was inactive.
As for `CCCCN(N=O)C(=N)N[N+](=O)[O-]`, the Potency result in [1], in assay [2], in assay [3], in assay [4], in assay [5] and in assay [6] was “inactive” throughout. Further, the Potency entry in assay [15], in assay [11], in [12] and in assay [16] was “inactive” throughout. Moreover, the compound was called inactive in [10], in assay [13] and in assay [14].
Regarding `O=C(O)C(F)(F)C(F)(F)C(F)(F)C(F)(F)C(F)(F)C(F)(F)C(F)(F)C(F)(F)C(F)(F)C(F)(F)F`, the Potency result in [1], in [2], in assay [3], in [4], in [5] and in assay [15] was “inactive” throughout. Also, the Potency result in [7], in [11], in assay [17] and in [16] was “inactive” throughout. Also, the compound was classed as inactive in [8], in assay [18], in assay [13] and in [14].
For `CCOc1ccc(C(C)(C)COCc2cccc(Oc3ccccc3)c2)cc1`, the Potency entry in [1], in assay [2], in assay [3], in assay [4], in assay [5] and in assay [15] was “inactive” throughout. In addition, the Potency result in [7], in [9], in assay [11], in [12], in assay [17] and in assay [19] was “inactive” each time. In addition, the Potency result in [16] was “inactive”. The outcome in assay [8], in assay [10], in assay [18] and in assay [13] was inactive.
With `O=[N+]([O-])c1ccc(F)c([N+](=O)[O-])c1`, the Potency entry in assay [1] was “inactive and 30.9 µM (active)”; in [3] it was “inactive and 49 µM (active)”; in [15] it was 30.9 µM (active). In addition, the Potency entry in [2], in [4], in [7] and in assay [17] was “inactive” in each case. Moreover, the compound was called inactive in [10], in assay [18], in assay [13] and in assay [14].
Consider `COCC(C)N(C(=O)CCl)c1c(C)csc1C` (stereo not given), for which the Potency result in [1], in [2], in assay [3], in assay [4], in [5] and in assay [7] was “inactive” in each case. In addition, the Potency entry in assay [9], in assay [17] and in assay [19] was “inactive” throughout. Further, the Potency in assay [6] was 4.33 µM (active). Moreover, the result in [8] and in [18] was inactive.
Consider `BrCCCCBr`, for which the Potency entry in [1], in assay [2], in assay [3], in assay [4], in assay [5] and in assay [15] was “inactive” in each case. In addition, the Potency result in assay [7], in [19] and in [16] was “inactive” each time. Besides, the result in [8] was inactive.
Take `[CH3][Sn]([CH3])([Cl])[Cl]`: the Potency result in assay [1], in assay [2], in assay [3], in assay [4], in assay [5] and in assay [15] was “inactive” throughout. Also, the Potency result in assay [7] and in assay [11] was “inactive” throughout. The Potency in [6] was 34.4 µM (active); in assay [16], 55.9 µM (active) and inactive. For the same compound, the compound was called inactive in assay [13] and in [14].
For the compound `CCCC(=O)Cl`, the Potency result in [1], in assay [2], in assay [3], in assay [4], in assay [5] and in assay [7] was “inactive” in each case. Moreover, the Potency result in [9], in [11], in [12], in assay [17] and in [19] was “inactive” throughout. Moreover, the compound was classed as inactive in [8], in [10], in assay [18], in assay [13] and in assay [14].
For the compound `O=C1NCN(c2ccccc2)C12CCN(CCCOc1ccc(F)cc1)CC2`, the Potency entry in assay [1], in assay [2], in assay [4], in assay [5], in [7] and in assay [11] was “inactive” in each case. For the same compound, in assay [16], the Potency result was “inactive”. Besides, the Potency in assay [3] was 5.31 µM (active); in assay [6], 2.37 µM (active). In addition, the compound was called inactive in assay [10], in assay [18] and in [13].
Regarding `C[N+](C)(C)CCCl`, the Potency result in [1], in [2], in assay [3], in assay [5], in assay [6] and in assay [15] was “inactive” in each case. Also, the Potency entry in assay [7], in [9], in assay [11], in [12] and in assay [19] was “inactive” throughout. For the same compound, the compound was called inactive in assay [8], in assay [10] and in [14].
With `Cl/C=C\Cl`, the Potency entry in assay [1], in assay [2], in assay [3], in [5], in assay [6] and in [15] was “inactive” each time. The Potency entry in assay [7], in assay [9], in [11], in [12], in assay [19] and in [16] was “inactive” each time. Also, the outcome in [10], in [13] and in assay [14] was inactive.
